Test [1] is described as follows: ATG_CRE_CIS: Attagene CIS-FACTORIAL HepG2 Assay for human cAMP Responsive Element (CRE) binding protein 3 (AID 2282926). Conditions: HepG2 CRE cis-reporter, Attagene multiplexed mRNA; actives raise or lower the signal. The essentials: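 Induced reporter mRNA from a CRE cis element, measured in HepG2 among many multiplexed units at 24 h. Detection used RT-PCR plus capillary electrophoresis of fluorescent fragments; DMSO served as negative control.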

The target of test [2] is CCAAT/enhancer-binding protein beta (Homo sapiens) (UniProt P17676). The test is described as follows: ATG_C_EBP_CIS: Attagene CIS-FACTORIAL HepG2 Assay for human CCAAT/Enhancer Binding Protein (C/EBP) beta (AID 2282927). Conditions: HepG2 Attagene cis-factorial transcription factor reporter; actives raise or lower the signal. The essentials:
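Changes in reporter mRNA, rather than exogenous chimeric receptor activity, reflect native C/EBP signalling in transfected HepG2 cells dosed for 24 h; transcripts are detected by RT-PCR and capillary electrophoresis.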

Test [3] in a line: ATG_DR4_LXR_CIS: Attagene CIS-FACTORIAL HepG2 Assay for human Liver X Receptor (LXR), DR4 submotif (AID 2282929). Conditions: HepG2 Attagene DR4 cis-reporter, mRNA transcription; actives raise or lower the signal. The essentials: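 Cells were transfected with multiple reporter transcription units, exposed to chemicals for 24 hours, then lysed for RNA. Reporter mRNA induction was measured by RT-PCR with capillary electrophoresis detection and fitted in both directions relative to DMSO.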

Test [4] deals with Aryl hydrocarbon receptor (Homo sapiens) (UniProt P35869). The test is described as follows: ATG_Ahr_CIS: Attagene CIS-FACTORIAL HepG2 Assay for human Aryl Hydrocarbon Receptor (Ahr) (AID 2282930). Conditions: HepG2 AhR cis-factorial reporter transcription; actives raise or lower the signal. Summed up: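 HepG2, transient MRTU (cis) transfection, 24 h exposure. RNA → cDNA → PCR → 6-FAM primer extension → HpaI 2 h 37 C → CE. Fit: bidirectional, DMSO baseline.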
Sequence of Aryl hydrocarbon receptor (Homo sapiens) (P35869 whole entry, looked up): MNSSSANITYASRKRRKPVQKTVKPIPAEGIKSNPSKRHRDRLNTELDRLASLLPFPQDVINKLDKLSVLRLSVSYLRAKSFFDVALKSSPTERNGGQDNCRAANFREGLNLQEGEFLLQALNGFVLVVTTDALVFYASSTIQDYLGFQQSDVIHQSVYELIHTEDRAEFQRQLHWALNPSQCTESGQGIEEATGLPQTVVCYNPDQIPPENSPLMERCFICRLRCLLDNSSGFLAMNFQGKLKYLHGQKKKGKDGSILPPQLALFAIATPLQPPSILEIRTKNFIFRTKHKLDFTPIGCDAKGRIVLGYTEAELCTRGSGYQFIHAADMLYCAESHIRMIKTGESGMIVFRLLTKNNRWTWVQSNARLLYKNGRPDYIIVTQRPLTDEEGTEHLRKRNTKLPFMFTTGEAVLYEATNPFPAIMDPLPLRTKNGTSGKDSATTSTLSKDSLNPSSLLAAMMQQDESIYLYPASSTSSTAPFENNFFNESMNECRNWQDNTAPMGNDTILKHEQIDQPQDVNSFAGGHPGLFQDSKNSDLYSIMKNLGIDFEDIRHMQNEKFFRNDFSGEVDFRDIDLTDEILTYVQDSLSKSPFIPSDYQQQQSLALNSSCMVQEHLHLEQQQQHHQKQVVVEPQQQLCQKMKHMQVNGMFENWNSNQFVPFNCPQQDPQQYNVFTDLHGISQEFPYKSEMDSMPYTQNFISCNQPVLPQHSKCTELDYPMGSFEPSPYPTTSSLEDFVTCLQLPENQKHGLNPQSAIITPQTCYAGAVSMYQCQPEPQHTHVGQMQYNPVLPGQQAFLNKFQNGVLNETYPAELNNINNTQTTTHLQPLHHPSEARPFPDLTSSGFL

Test [5] can be described thus: ATG_AP_1_CIS: Attagene CIS-FACTORIAL HepG2 Assay for human Activator Protein 1 (AP-1) (AID 2282931). Conditions: HepG2 Attagene cis-factorial AP-1 reporter mRNA; actives raise or lower the signal. The essentials:
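Endogenous transcription-factor activity in human HepG2 liver cells is read through a cis-promoter reporter transcript, sampled 24 h after dosing. Detection uses RT-PCR with capillary electrophoresis; values come from bidirectional fitting relative to DMSO.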

Test [6] can be described thus: ATG_AP_2_CIS: Attagene CIS-FACTORIAL HepG2 Assay for human Activator Protein 2 (AP-2) (AID 2282932). To be noted: HepG2 AP-2 cis-reporter, Attagene transcription factor profiling; actives raise or lower the signal. Summed up:
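Transiently transfected HepG2 cells are exposed to chemical for 24 h. Reporter transcripts are then measured as fluorescence following RT-PCR and capillary separation, and gain- or loss-of-signal is fitted relative to DMSO.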

The nature of test [7]: ATG_BRE_CIS: Attagene CIS-FACTORIAL HepG2 Assay for human Bone Morphogenetic Protein (BMP) Response Element (BRE) (AID 2282933). Conditions: HepG2 BMP response element reporter, Attagene transcription factor profiling; actives raise or lower the signal. The essentials:
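Transient MRTU transfection of human HepG2 liver cells; 24 h compound treatment; total RNA isolated, reverse-transcribed, PCR-amplified, 6-FAM labelled, HpaI-cut, capillary electrophoresis. DMSO = negative control/baseline, bidirectional fit.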

Test [8] deals with Retinoic acid receptor alpha (Homo sapiens) (UniProt P10276). The test is described as follows: ATG_DR5_RAR_CIS: Attagene CIS-FACTORIAL HepG2 Assay for human Retinoic Acid Receptor Alpha (RARE), DR5 submotif (AID 2282934). Conditions: HepG2 Attagene cis-factorial RARE DR5 reporter, mRNA; actives raise or lower the signal. The essentials: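 HepG2, transient cis-reporter transfection, 24 h exposure. mRNA readout: RT-PCR, FAM label, HpaI cut, capillary electrophoresis. DMSO baseline, gain/loss fitting.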
Sequence of Retinoic acid receptor alpha (Homo sapiens) (P10276 whole entry, looked up): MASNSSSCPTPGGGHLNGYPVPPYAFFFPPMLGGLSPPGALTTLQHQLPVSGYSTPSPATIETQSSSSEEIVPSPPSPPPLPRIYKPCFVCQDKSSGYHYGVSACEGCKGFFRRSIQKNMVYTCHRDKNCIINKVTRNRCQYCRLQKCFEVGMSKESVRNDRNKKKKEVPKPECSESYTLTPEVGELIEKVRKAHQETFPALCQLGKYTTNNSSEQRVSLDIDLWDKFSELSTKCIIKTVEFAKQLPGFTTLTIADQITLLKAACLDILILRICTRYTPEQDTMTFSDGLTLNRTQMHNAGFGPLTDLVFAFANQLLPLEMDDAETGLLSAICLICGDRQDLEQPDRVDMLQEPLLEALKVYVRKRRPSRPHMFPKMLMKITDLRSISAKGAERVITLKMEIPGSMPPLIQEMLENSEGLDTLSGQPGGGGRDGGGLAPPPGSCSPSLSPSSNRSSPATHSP

For test [9], the target named is Transcription factor E2F1 (Homo sapiens) (UniProt Q01094). Nature of the test: ATG_E2F_CIS: Attagene CIS-FACTORIAL HepG2 Assay for human E2F Transcription Factor 1 (AID 2282935). To be noted: HepG2 Attagene cis-reporter, E2F reporter RNA transcripts; actives raise or lower the signal. The essentials: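 Fluorescent RT-PCR products, digested with HpaI for 2 h at 37 C, are separated by capillary electrophoresis. Source RNA comes from transfected HepG2 cultures treated for 24 h.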
Sequence of Transcription factor E2F1 (Homo sapiens) (Q01094 whole entry, looked up): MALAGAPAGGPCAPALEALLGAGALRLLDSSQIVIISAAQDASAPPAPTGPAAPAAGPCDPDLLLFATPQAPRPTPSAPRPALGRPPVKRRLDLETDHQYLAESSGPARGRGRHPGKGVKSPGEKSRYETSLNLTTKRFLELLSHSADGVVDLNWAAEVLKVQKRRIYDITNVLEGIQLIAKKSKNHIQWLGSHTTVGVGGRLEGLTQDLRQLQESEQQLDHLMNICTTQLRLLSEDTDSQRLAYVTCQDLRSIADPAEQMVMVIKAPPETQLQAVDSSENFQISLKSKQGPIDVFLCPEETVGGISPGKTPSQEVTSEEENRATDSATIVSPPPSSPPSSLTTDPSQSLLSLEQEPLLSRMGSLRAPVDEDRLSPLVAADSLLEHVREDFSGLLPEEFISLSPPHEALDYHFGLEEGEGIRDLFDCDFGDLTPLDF

Test [10] is described as follows: ATG_E_Box_CIS: Attagene CIS-FACTORIAL HepG2 Assay for human Enhancer Box (E-box) (AID 2282936). To be noted: HepG2 E-box cis-reporter transcription, actives raise or lower the signal. The essentials:
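Fluorescent reporter fragments separated by capillary electrophoresis gave the signal; mRNA came from HepG2 cells transfected with cis-element reporters and treated 24 h. Curves fitted bidirectionally relative to DMSO controls.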

Test [11] can be described thus: ATG_M_61_CIS: Attagene CIS-FACTORIAL HepG2 Assay for M61 Transcription Factor (Internal Marker) (AID 2282937). To be noted: HepG2 Attagene CIS-FACTORIAL M61 internal marker reporter; actives raise or lower the signal. Summed up:
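Cells were transfected with reporter units under cis-regulatory promoters, treated with chemicals for 24 h, then lysed for RNA. Reporter transcripts were quantified by RT-PCR and capillary electrophoresis, and activity was fitted bidirectionally against DMSO.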

The nature of test [12]: ATG_EGR_CIS: Attagene CIS-FACTORIAL HepG2 Assay for human Early Growth Response 1 (EGR1) (AID 2282938). To be noted: HepG2 Attagene CIS-FACTORIAL EGR reporter mRNA; actives raise or lower the signal. Summed up:
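Endogenous TF activity in HepG2 liver cells was gauged through cis-promoter reporter constructs transiently transfected. After 24 h dosing, reporter mRNA was quantified by RT-PCR and capillary electrophoresis, and curves fitted in both directions versus DMSO.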

Test [13] is described as follows: ATG_M_19_CIS: Attagene CIS-FACTORIAL HepG2 Assay for M19 Transcription Factor (Internal Marker) (AID 2282939). To be noted: HepG2 Attagene CIS-FACTORIAL M19 internal marker reporter; actives raise or lower the signal. Summed up:
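Transfect HepG2 with MRTU reporter library → dose chemical, 24 h → isolate total RNA, reverse-transcribe with oligo(dT) → PCR, 6-FAM label, HpaI cut (2 h, 37 C) → capillary electrophoresis. Bidirectional fit vs DMSO.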

The nature of test [14]: ATG_ERE_CIS: Attagene CIS-FACTORIAL HepG2 Assay for Estrogen Response Element (ERE) (AID 2282940). To be noted: HepG2 ERE cis-reporter, Attagene RNA transcript; actives raise or lower the signal. Summed up:
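Transient MRTU transfection of human HepG2; cis-element promoters; 24 h dosing; total RNA → RT (oligo dT) → PCR → 6-FAM primer extension → HpaI digest → CE fluorescence. Bidirectional fit, DMSO baseline.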

For test [15], the target named is Hepatocyte nuclear factor 3-beta (Homo sapiens) (UniProt Q9Y261). The test is described as follows: ATG_FoxA2_CIS: Attagene CIS-FACTORIAL HepG2 Assay for human Forkhead box A2 (FOXA2) (AID 2282942). Conditions: HepG2 cis-reporter transcription factor activity, 24 h; actives raise or lower the signal. Summed up:
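Endogenous transcription factor activity was read in HepG2 cells carrying transiently transfected cis-promoter reporter units. After 24 h dosing, reporter mRNA was quantified by RT-PCR and capillary electrophoresis, and values fitted bidirectionally versus DMSO.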

Test [16] is described as follows: ATG_FoxO_CIS: Attagene CIS-FACTORIAL HepG2 Assay for human Forkhead box O (FoxO) (AID 2282943). Conditions: HepG2 Attagene cis-reporter, FoxO element, mRNA; actives raise or lower the signal. The essentials: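 Human hepatoma HepG2 cells carry transiently introduced reporter transcription units controlled by cis promoter elements. Chemical treatment lasted 24 h, and mRNA signal was compared with DMSO.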

A short description of test [17]: ATG_GATA_CIS: Attagene CIS-FACTORIAL HepG2 Assay for human GATA Binding Protein (AID 2282944). Conditions: HepG2 GATA cis-element reporter, Attagene multiplex mRNA; actives raise or lower the signal. Summed up: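 Transient MRTU transfection, HepG2, 24 h compound exposure. Total RNA → oligo(dT) RT → PCR → 6-FAM primer extension → HpaI cut → CE. Bidirectional fit vs DMSO.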

Test [18] can be described thus: ATG_GLI_CIS: Attagene CIS-FACTORIAL HepG2 Assay for human Zinc Finger Protein GLI1 (AID 2282945). Conditions: HepG2, Attagene cis-factorial reporter mRNA, GLI element; actives raise or lower the signal. Summed up:
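Bidirectional curve fits relative to DMSO, using reporter mRNA levels from RT-PCR plus capillary electrophoresis. Cells were HepG2 transiently carrying cis-regulated reporter constructs, harvested 24 h after dosing.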

A short description of test [19]: ATG_CMV_CIS: Attagene CIS-FACTORIAL HepG2 Assay for human CMV (Internal Marker) (AID 2282928).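 Also: endpoint acts as a background internal control marker rather than a target.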 To be noted: HepG2 CMV promoter reporter, transcription factor profiling; actives raise or lower the signal. Summed up:
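Reporter transcripts from transfected HepG2 cells are isolated after 24 h of chemical dosing, reverse-transcribed and amplified. Fragments labeled with 6-FAM are cut with HpaI and quantified by capillary electrophoresis; DMSO defines baseline.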

Test [20] is described as follows: ATG_Ets_CIS: Attagene CIS-FACTORIAL HepG2 Assay for human Erythroblast Transformation Specific (ETS) (AID 2282941). Conditions: HepG2 ETS cis-reporter transcription, actives raise or lower the signal. The essentials:
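Bidirectional fit versus DMSO of reporter mRNA signal, detected by RT-PCR and capillary electrophoresis in HepG2 cells transiently transfected with cis-element reporters and dosed 24 h.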

Molecules are shown by their SMILES. Calls of active or inactive are those of the source. The calls were made as follows: active = hit-call score of the fitted dose curve at least 0.9, where 1 is the maximum; inactive = score below 0.9.

Sequence of Hepatocyte nuclear factor 3-beta (Homo sapiens) (Q9Y261 whole entry, looked up): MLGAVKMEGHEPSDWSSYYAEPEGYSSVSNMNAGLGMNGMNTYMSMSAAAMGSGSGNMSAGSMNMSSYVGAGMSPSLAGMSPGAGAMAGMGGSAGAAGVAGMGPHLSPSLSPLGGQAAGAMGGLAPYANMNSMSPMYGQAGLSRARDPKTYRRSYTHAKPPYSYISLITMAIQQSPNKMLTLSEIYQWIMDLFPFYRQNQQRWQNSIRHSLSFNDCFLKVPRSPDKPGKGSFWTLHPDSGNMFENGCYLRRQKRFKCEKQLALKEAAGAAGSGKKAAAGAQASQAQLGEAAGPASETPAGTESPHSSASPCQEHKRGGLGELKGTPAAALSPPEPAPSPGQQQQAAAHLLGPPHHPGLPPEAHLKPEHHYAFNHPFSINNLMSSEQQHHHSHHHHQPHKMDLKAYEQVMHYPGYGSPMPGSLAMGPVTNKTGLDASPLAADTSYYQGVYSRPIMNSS
Sequence of CCAAT/enhancer-binding protein beta (Homo sapiens) (P17676 whole entry, looked up): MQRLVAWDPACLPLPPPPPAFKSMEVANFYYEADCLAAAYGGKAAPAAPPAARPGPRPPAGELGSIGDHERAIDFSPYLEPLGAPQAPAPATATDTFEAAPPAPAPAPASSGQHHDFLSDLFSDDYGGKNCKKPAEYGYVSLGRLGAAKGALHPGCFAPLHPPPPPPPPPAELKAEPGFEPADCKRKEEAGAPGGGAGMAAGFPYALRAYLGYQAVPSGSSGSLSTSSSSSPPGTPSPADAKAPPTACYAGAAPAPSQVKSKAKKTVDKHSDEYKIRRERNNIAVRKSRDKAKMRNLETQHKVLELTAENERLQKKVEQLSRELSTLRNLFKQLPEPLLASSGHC

As to `O=C(OCC1CCC2OC2C1)C1CCC2OC2C1` (stereo unspecified), the compound was classed as inactive in test [1], in [2], in test [3], in [4], in test [5] and in test [6]. Further, the call in test [7], in test [8], in test [9], in test [10], in [11] and in test [12] was inactive. Further, the call in test [13], in test [14], in test [15], in test [16], in test [17] and in test [18] was inactive.

Turning to `CCCCCCCOC(=O)CCC`, the compound was called inactive in test [1], in [2], in test [19], in [5], in [6] and in test [7]. Besides, the outcome in test [8], in [9], in test [10], in test [11], in [13] and in [14] was inactive. Besides, the outcome in [16], in test [17] and in test [18] was inactive.

By AC50 is commonly meant the midpoint of the concentration-response curve, whichever way the signal moves. Consider `COc1ccc(C(Cl)=C(c2ccc(OC)cc2)c2ccc(OC)cc2)cc1`, for which the outcome in test [1], in test [2], in test [3], in [4], in test [5] and in test [6] was inactive. The outcome in [7], in test [8], in test [9], in test [11], in test [12] and in test [13] was inactive. In addition, the outcome in [14], in test [20], in test [15], in test [16], in test [17] and in test [18] was inactive. Further, in test [10], the AC50 is 21.8 µM (active).

Consider `Cn1c(=O)[nH]c2ncn(C)c2c1=O`, for which the call in test [1], in [2], in [3], in test [4], in test [5] and in [6] was inactive. Besides, the compound was classed as inactive in test [7], in [8], in test [9], in test [10], in test [11] and in test [12]. Besides, the result in test [13], in test [14], in [20], in [15], in test [16] and in test [17] was inactive. In test [18], the compound was classed as inactive.

The values above are taken from PubChem BioAssay (EPA / NIEHS).
